Laboratory results published in PubChem BioAssay AID1233 (SRMLSC, 2008).
Results with a measured potency or affinity are listed apart. The source made the active and inactive calls.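 The calls were made as follows: active = a dose-response curve fit returns a half-maximal inhibitory concentration, extrapolated values included; inactive = the fit returns no such concentration.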

molecular target: HMG-CoA reductase [Enterococcus faecalis] (UniProt Q9FD70); test: inhibitors of E. faecalis class II HMGR, confirmation, biochemical, Enterococcus faecalis (AID 1233);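 also: 0% = full reaction carrier wells and 100% = background wells lacking mevalonate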; conditions: purified E. faecalis HMGR, NADPH absorbance 340 nm kinetics; series mostly up to 100 µM; inhibition: at the top concentration

Structure (SMILES) | inhibition
CCOC(=O)Cc1csc(NC(=O)COc2cccc(C)c2)n1 | -3.23% (inactive)
COc1ccc(S(=O)(=O)N2CC=C(C(=O)Nc3ccc(NC(C)=O)cc3)CC2)cc1 | -6.83% (inactive)
O=C(NCC1CCCO1)c1ccc(Cl)c(F)c1F (stereo not given) | -2.73% (inactive)
CCOc1ccc(CN2CCN(Cc3cc4ccccc4[nH]3)CC2CCO)cc1 (stereo not given) | -1.61% (inactive)
O=C(COC(=O)C1CCC(=O)N1)Nc1ccc(Br)cc1 (stereo not given) | -3.48% (inactive)
COC(=O)c1ccc(NC(=O)Nc2ccccc2F)cc1 | -8.11% (inactive)
Cc1ccc(CC(CC(=O)O)C(=O)NC2CCCCC2)cc1 (stereo not given) | 1.92% (inactive)
Cc1[nH]nc2c1C(c1ccsc1)C1=C(CC(C)(C)CC1=O)N2 (stereo not given) | -5.51% (inactive)
O=C(COC(=O)CCc1c[nH]c2ccccc12)NC1CCS(=O)(=O)C1 (stereo not given) | -4.04% (inactive)
O=C(CCCn1ncn2c(cc3occc32)c1=O)N1CCc2ccccc2C1 | -2.7% (inactive)
C/C(CC(=O)NC1CCCCC1)=N\NC(=O)COc1ccc(C)cc1Br | -7.91% (inactive)
CC(C)OC(=O)NC(C)(C)COC(=O)Nc1cccc(Cl)c1 | -4.08% (inactive)
O=C(CCn1cnnn1)Nc1ccc(Cl)c(Cl)c1 | -6.48% (inactive)
O=C(Nc1ccccc1)C(Cc1ccccc1)NC(=O)C12CC3CC(CC(C3)C1)C2 (stereo not given) | -2.25% (inactive)
COc1ccc(C/C(C)=N/NS(=O)(=O)c2ccc(Br)cc2)cc1 | -5.94% (inactive)
CC1SC(c2ccc(Cl)cc2)NC1=O (stereo not given) | 1.13% (inactive)
O=C1c2ccccc2C(=O)N1CCN1CCCCC1 | -7.22% (inactive)
COc1cc(-c2nnc(SC/C=C/c3ccccc3)n2N)cc(OC)c1OC | -0.99% (inactive)
Cc1cccc(OCC(=O)NNC(=O)CCc2ccccc2)c1 | -2.38% (inactive)
COCCNC(=O)C1c2cc(OC)c(OC)cc2C(=O)N(C)C1c1cccnc1 (stereo not given) | -0.13% (inactive)
